Results on 35 compounds are retold here after PubChem BioAssay (EPA / NIEHS).

Inconclusive results are not listed. The source made the active and inactive calls. The calls were made as follows: active = hit-call score of the fitted dose curve at least 0.9, where 1 is the maximum; inconclusive = response in the unintended direction; inactive = score below 0.9.

Read-out in this experiment: ABC Transporter (ABCB1), ABCB1 (gene 5243)
The experiment is described as follows: CLD_ABCB1_48hr: CellzDirect (CLD) Gene Expression Assay for ABC Transporter (ABCB1) at 48 hours (AID 2283695).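 As to AC50: potency for induction meaning increase of mRNA over DMSO vehicle.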 As to the method: CLD_48hr is a cell-based, multiplexed-readout assay that uses hepatocyte, a human liver primary cell, with measurements taken at 48 hours after chemical dosing in a 96-well plate.CLD_ABCB1_48hr is one of 16 assay component(s) measured or calculated from the CLD_48hr assay. It is designed to make measurements of mRNA induction, a form of inducible reporter, as detected with chemiluminescence signals by Quantitative Nuclease Protection Assay (qNPA) technology.Data from the assay component CLD_ABCB1_48hr was analyzed at the endpoint, CLD_ABCB1_48hr, in the positive analysis fitting direction relative to DMSO as the negative control and baseline of activity. Using a type of inducible reporter, gain-of-signal activity can be used to understand changes in the reporter gene as they relate to the gene ABCB1. Furthermore, this assay endpoint can be referred to as a primary readout. To generalize the intended target to other relatable targets, this assay endpoint is annotated to the transporter intended target family, where subfamily is ABC transporter.
Human hepatocyte cultures were treated daily for two consecutive days with fresh dosing solutions containing appropriate concentrations of the 320 ToxCast chemicals (chemical identities were blinded to CellzDirect and other ToxCast collaborators), vehicle control (0.2% DMSO), and positive control inducers as summarized in Table 1. Due to the large number of treatment groups and chemicals examined, the ToxCast chemicals were divided into two groups (spanning two independent cultures of hepatocytes from separate donor preparations (Hu778: ToxCast plates 1 and 2; Hu776: ToxCast plates 3 and 4). Each preparation of human hepatocyte cultures was treated with respective vehicle control, medium only control, set of six positive controls/reference chemicals for the five hepatic receptor pathways, and a subset of eight of the ToxCast chemicals (indoxacarb, pyrithiobac-sodium, norflurazon, cyhalofop-butyl, methomyl, thiram, acetochlor, and propiconazole). These replicate data, coupled with internal replicates designed within the blinded ToxCast chemical library, provided additional data to evaluate interindividual differences between hepatocyte preparations and their potential impact on chemical profiles.Cell morphology and integrity were evaluated using phase-contrast microscopy as an indicator of hepatocyte cell health (Tyson & Green, 1987). Cultures for each treatment group (i.e., media, vehicle [0.2% DMSO], positive control inducers [multiple concentrations], and the ToxCast chemicals [multiple concentrations]) were observed and cell morphology was assessed relative to vehicle control cultures at each harvest time point (0, 6, 24, or 48 h). […] Images were evaluated at the conclusion of the study to assess changes in cell integrity and account for the effects of chemical exposure on uncharacteristic changes in concentration-dependent gene expression profiles. The results from these determinations of apparent cytotoxicity were annotated (yes/no) alongside the corresponding qNPA data for reference.At the conclusion of each treatment period, hepatocyte cultures (96-well) were washed with 1 volume of HBSS, lysed by addition of 25 ul ArrayPlate lysis buffer (HTG, Tucson, AZ), and 70 ul/well of Denaturation Oil, denatured by incubation at 95C for 10 min, and frozen at approximately -70C until analysis by nuclease protection assay (qNPA) (Roberts et al., 2007). For qNPA analysis, cell lysates were thawed at 50C for approximately 30 min, qNPA probes were added, and samples were incubated at 95C for 10 min to begin the detection process by denaturing the target RNA, dissociating the duplexes and secondary structure hybridization. At the conclusion of the hybridization period, S1 nuclease reagent was added to each sample to digest all nonprotected nucleotides at 50C for 60-90 min. […]
With `CC1(C)C(C=C(Cl)Cl)C1C(=O)OCc1cccc(Oc2ccccc2)c1` (stereo not given), the call was inactive.

Turning to `CCOC(=O)NCCOc1ccc(Oc2ccccc2)cc1`, the outcome was inactive.

Consider `C=CCOC(Cn1ccnc1)c1ccc(Cl)cc1Cl` (stereo not given), for which the AC50 was 36900 nM (active).

For `CCCN(CCC)C(=O)SCC`, the outcome was inactive.

On to `CCCCCCC(C)OC(=O)COc1nc(F)c(Cl)c(N)c1Cl` (stereo not given), for which the compound was called inactive.

Consider `CCSC(=O)N(CC(C)C)CC(C)C`, for which the call was inactive.

With `CCNc1nc(N)nc(Cl)n1`, the outcome was inactive.

As for `CCC(C)OC(=O)N1CCCCC1CCO` (stereo not given), the compound was classed as inactive.

On to `CCCOC(=O)c1ccc(C(=O)OCCC)nc1`, for which the outcome was inactive.

With `CCOC(=O)COc1cc(-n2ncc(C(F)(F)F)c(C)c2=O)c(F)cc1Cl`, the compound was called inactive.

Turning to `OB(O)O`, the compound was called inactive.

In the case of `Cc1nn(C)c(Oc2ccccc2)c1C=NOCc1ccc(C(=O)OC(C)(C)C)cc1`, the call was inactive.

For `COC(=O)c1ccc(I)cc1S(=O)(=O)NC(=O)Nc1nc(C)nc(OC)n1`, the compound was classed as inactive.

For `COCCO`, the compound was classed as inactive.

With `CCC(O)=C1C(=O)CC(C(=O)O)CC1=O` (stereo not given), the compound was classed as inactive.

Regarding `COC(=O)c1c(Cl)nn(C)c1S(=O)(=O)NC(=O)Nc1nc(OC)cc(OC)n1`, the result was inactive.

Regarding `CCCCC(CC)COC(=O)c1ccccc1C(=O)O` (stereo not given), the compound was classed as inactive.

`O=C(Nc1ccc([N+](=O)[O-])cc1Cl)c1cc(Cl)ccc1O`: the result was inactive.

In the case of `N#CSCSc1nc2ccccc2s1`, the result was inactive.

In the case of `CCCCC(CC)CN1C(=O)C2C3C=CC(C3)C2C1=O` (stereo not given), the result was inactive.

`COC(=O)c1ccc(CNS(C)(=O)=O)cc1S(=O)(=O)NC(=O)Nc1nc(OC)cc(OC)n1`: the call was inactive.

Take `COC(=O)CSc1cc(N=c2sc(=O)n3n2CCCC3)c(F)cc1Cl`: the compound was classed as inactive.

On to `CCCN(CCC)c1c([N+](=O)[O-])cc(C(F)(F)F)c(N)c1[N+](=O)[O-]`, for which the outcome was inactive.

For `C#CCOC(=O)[C@@H](C)Oc1ccc(Oc2ncc(Cl)cc2F)cc1`, the compound was called inactive.

`S=C(S)NCCNC(=S)S.[Mn+2].[S-]C([S-])=NCCN=C([S-])[S-].[Zn+2]`: the AC50 was 1060 nM (active).

As for `CCCCCOC(=O)COc1cc(N2C(=O)C3=C(CCCC3)C2=O)c(F)cc1Cl`, the compound was classed as inactive.

For the compound `CCCCOC(=O)C(C)Oc1ccc(Oc2ccc(C(F)(F)F)cn2)cc1` (stereo not given), the compound was classed as inactive.

For `CCN(CC)C(=O)c1cccc(C)c1`, the call was inactive.

With `CCOC(=O)C(C)Oc1ccc(Oc2cnc3cc(Cl)ccc3n2)cc1` (stereo not given), the compound was classed as inactive.

As for `COc1c(Cl)ccc(Cl)c1C(=O)O`, the call was inactive.

As to `CCCOC(=O)NCCCN(C)C`, the result was inactive.

On to `S=C([S-])NCCNC(=S)[S-].[Mn+2]`, for which the AC50 was 1900 nM (active).

On to `CC(C)(C)[C@@H](O)[C@@H](Cc1ccc(Cl)cc1)n1cncn1`, for which the call was inactive.

Regarding `CCOC(=O)C(C)Oc1ccc(Oc2nc3ccc(Cl)cc3o2)cc1` (stereo not given), the call was inactive.

With `O=C(O)C1(C(=O)Nc2ccc(Cl)cc2Cl)CC1`, the compound was classed as inactive.
